# Several values for one entry are separate records, joined by “and”; a condition that tells them apart may be missing. Equal values may be shown once. Inconclusive results are not listed. Activity calls are given as the source filed them. Rule for the calls: active = hit-call score of the fitted dose curve at least 0.9, where 1 is the maximum; inconclusive = response in the unintended direction; inactive = score below 0.9.
# What was measured:
# [1] = biological target: human CYP2D6, CYP2D6 (gene 1565) (UniProt P10635); test: NVS_ADME_hCYP2D6: NovaScreen (NVS) CYP450-related Enzyme Activity (ADME) Assay for human CYP2D6 (AID 2283107)
# In short: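 Insect-cell recombinant enzyme + fluorogenic substrate, cell-free; 1 h incubation; fluorescence intensity readout. Acetonitrile = neg. ctrl/baseline. Single-point 10 uM, duplicate; follow-up concentration series.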
# [2] = biological target: human CYP2B6, CYP2B6 (gene 1555) (UniProt P20813); test: NVS_ADME_hCYP2B6: NovaScreen (NVS) CYP450-related Enzyme Activity (ADME) Assay for human CYP2B6 (AID 2283101)
# Description: NVS_ADME_hCYP2B6 is a biochemical, single-readout assay that uses extracted gene-proteins in a cell-free assay. Measurements were taken 1 hour after chemical dosing in a 96-well plate.NVS_ADME_hCYP2B6 is one of one assay component(s) measured or calculated from the NVS_ADME_hCYP2B6 assay. It is designed to make measurements of enzyme activity, a form of enzyme reporter, as detected with fluorescence intensity signals by Fluorescence technology.Data from the assay component NVS_ADME_hCYP2B6 was analyzed into 1 assay endpoint. This assay endpoint, NVS_ADME_hCYP2B6, was analyzed in the positive analysis fitting direction relative to Acetonitrile as the negative control and baseline of activity. Using a type of enzyme reporter, loss-of-signal activity can be used to understand changes in the enzymatic activity as they relate to the gene CYP2B6. Furthermore, this assay endpoint can be referred to as a primary readout, because this assay has produced multiple assay endpoints where this one serves a enzymatic activity function. To generalize the intended target to other relatable targets, this assay endpoint is annotated to the cyp intended target family, where the subfamily is xenobiotic metabolism.
# Binding assays used specific radioligands (tritiated, iodinated) with non-radioactive competitive displacement ligands in agonist or antagonist protocols (as indicated) and various reference compounds and inhibitors to titrate specific binding to receptors and transporters. Most enzyme assays (CYPs, kinases, phosphatases, proteases, HDACs) used recombinant protein and specific substrates (fluorescence mostly, some colorimetric and radioactive) and inhibitors, followed by a biochemical separation of substrate and product. All assays for the biochemical HTS were initially run in duplicate at a single concentration (10 uM for CYP450 assays and 25 uM for all others). […] Each assay was run with positive and negative controls, and concurrent controls on every plate. The follow-up (secondary) screen tested active chemical-pairs in concentration series, as well as a few additional assays not tested in the primary screen, some selected negative inactives, and several cases re-run in the concentration series for confirmatory purposes.
# [3] = biological target: human Caspase 5 (CASP5), CASP5 (gene 838) (UniProt P51878); test: NVS_ENZ_hCASP5: NovaScreen (NVS) Enzymatic Assay for human Caspase 5 (CASP5) (AID 2283137)
# In short: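 Caspase 5 enzyme activity, detected as fluorescence signal loss, is measured in a biochemical format using E. coli-expressed protein. Reading occurs 2 hours post-dosing. Screening runs at 25 uM, with confirmed actives titrated to 50 uM maximum.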
# [4] = biological target: human Beta-secretase (BACE), BACE1 (gene 23621) (UniProt P56817); test: NVS_ENZ_hBACE: NovaScreen (NVS) Enzymatic Assay for human Beta-secretase (BACE) (AID 2283140);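 note: hits are inhibitors that reduce fluorescent substrate signal versus DMSO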
# In short: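 Enzyme activity of SF9-produced BACE1 is measured cell-free by fluorescence, 1 hour post dosing, normalised to DMSO. Screening used 25 uM in duplicate, with concentration-response follow-up for actives.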
# [5] = biological target: human AKT serine/threonine Kinase 1 (AKT1), AKT1 (gene 207) (UniProt P31749); test: NVS_ENZ_hAKT1: NovaScreen (NVS) Enzymatic Assay for human AKT serine/threonine Kinase 1 (AKT1) (AID 2283138)
# In short: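 A biochemical assay with recombinant enzyme and specific substrate, read by fluorescence intensity with mobility-shift separation 1 hour after dosing. Actives from 25 uM duplicate screening were titrated up to 50 uM against DMSO baseline.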
# [6] = biological target: Cytochrome P450 2C19 (Homo sapiens) (UniProt P33261); test: NVS_ADME_hCYP2C19: NovaScreen (NVS) CYP450-related Enzyme Activity (ADME) Assay for human CYP2C19 (AID 2283113);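 for AC50: potency for inhibition seen as loss of fluorescent signal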
# In short: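 Fluorescence intensity was measured 1 hour after chemicals were added to insect-cell-derived recombinant CYP2C19 with fluorogenic substrate. Decreased signal versus acetonitrile control was taken as reduced enzyme activity; initial testing used 10 uM in duplicate.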
# Caspase-3 (Homo sapiens) = Caspase-3 (Homo sapiens) (UniProt P42574); test: NVS_ENZ_hCASP3: NovaScreen (NVS) Enzymatic Assay for human Caspase 3 (CASP3) (AID 2283139)
# In short: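 Single-concentration screening at 25 uM in duplicate, with concentration-response follow-up to a 50 uM maximum for chemicals passing the threshold. Caspase-3 (human, E. coli-expressed) activity was read as substrate fluorescence after 1 h, with loss of signal relative to DMSO.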
# [7] = biological target: human CYP1A2, CYP1A2 (gene 1544) (UniProt P05177); test: NVS_ADME_hCYP1A2: NovaScreen (NVS) CYP450-related Enzyme Activity (ADME) Assay for human CYP1A2 (AID 2283102);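 for AC50: potency for inhibition since loss of fluorescence marks reduced CYP1A2 activity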
# In short: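 rec. hCYP1A2 (insect cells), cell-free; fluorogenic substrate; 0.5 h; FI read. Baseline = acetonitrile; signal loss = inhibition. 10 uM duplicate primary → conc. series for actives.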
# [8] = biological target: Cytochrome P450 3A4 (Homo sapiens) (UniProt P08684); test: NVS_ADME_hCYP3A4: NovaScreen (NVS) CYP450-related Enzyme Activity (ADME) Assay for human CYP3A4 (AID 2283110)
# In short: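 Recombinant CYP3A4 from insect cells, fluorescence enzyme read-out, 0.33 h after chemical addition. Acetonitrile = negative control/baseline. Primary HTS: 10 uM in duplicate; actives re-tested in concentration series.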
# [9] = biological target: human Acid Phosphatase 1 (ACP1), ACP1 (gene 52) (UniProt P24666); test: NVS_ENZ_hACP1: NovaScreen (NVS) Enzymatic Assay for human Acid Phosphatase 1 (ACP1) (AID 2283136)
# In short: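 Cell-free fluorescence read-out of phosphatase activity, substrate and product separated by mobility shift, taken 1.5 h after compound addition; protein produced in Sf9. Single 25 uM duplicate screen, followed by concentration series for actives, scored as signal loss relative to DMSO.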
# human CYP2D6, CYP2D6 (gene 1565), sequence (P10635 whole entry, looked up): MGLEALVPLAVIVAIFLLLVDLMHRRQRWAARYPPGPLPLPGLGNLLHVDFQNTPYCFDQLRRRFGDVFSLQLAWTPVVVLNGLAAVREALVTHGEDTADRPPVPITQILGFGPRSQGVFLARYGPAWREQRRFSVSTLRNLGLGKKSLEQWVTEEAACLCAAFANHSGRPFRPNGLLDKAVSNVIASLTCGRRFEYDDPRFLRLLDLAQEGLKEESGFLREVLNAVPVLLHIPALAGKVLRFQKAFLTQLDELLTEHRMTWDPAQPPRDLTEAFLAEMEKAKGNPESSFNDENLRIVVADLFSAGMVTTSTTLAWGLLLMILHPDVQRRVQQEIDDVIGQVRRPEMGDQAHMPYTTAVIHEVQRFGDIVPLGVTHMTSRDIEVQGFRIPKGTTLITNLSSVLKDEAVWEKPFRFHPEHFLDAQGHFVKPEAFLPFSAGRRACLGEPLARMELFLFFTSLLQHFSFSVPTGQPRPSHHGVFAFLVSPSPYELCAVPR
# human CYP2B6, CYP2B6 (gene 1555), sequence (P20813 whole entry, looked up): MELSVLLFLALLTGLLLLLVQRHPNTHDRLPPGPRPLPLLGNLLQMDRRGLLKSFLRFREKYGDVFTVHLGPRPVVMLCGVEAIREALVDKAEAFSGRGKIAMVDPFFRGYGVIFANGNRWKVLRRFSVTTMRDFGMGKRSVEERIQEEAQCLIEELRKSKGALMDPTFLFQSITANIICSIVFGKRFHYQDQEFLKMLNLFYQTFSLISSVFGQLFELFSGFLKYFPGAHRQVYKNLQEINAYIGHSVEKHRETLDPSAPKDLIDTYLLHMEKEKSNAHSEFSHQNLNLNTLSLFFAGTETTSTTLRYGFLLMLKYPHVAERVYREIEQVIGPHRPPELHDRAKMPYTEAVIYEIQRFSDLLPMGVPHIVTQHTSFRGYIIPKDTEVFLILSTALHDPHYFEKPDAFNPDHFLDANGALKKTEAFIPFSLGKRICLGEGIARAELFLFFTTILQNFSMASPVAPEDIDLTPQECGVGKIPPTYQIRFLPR
# human AKT serine/threonine Kinase 1 (AKT1), AKT1 (gene 207), sequence (P31749 whole entry, looked up): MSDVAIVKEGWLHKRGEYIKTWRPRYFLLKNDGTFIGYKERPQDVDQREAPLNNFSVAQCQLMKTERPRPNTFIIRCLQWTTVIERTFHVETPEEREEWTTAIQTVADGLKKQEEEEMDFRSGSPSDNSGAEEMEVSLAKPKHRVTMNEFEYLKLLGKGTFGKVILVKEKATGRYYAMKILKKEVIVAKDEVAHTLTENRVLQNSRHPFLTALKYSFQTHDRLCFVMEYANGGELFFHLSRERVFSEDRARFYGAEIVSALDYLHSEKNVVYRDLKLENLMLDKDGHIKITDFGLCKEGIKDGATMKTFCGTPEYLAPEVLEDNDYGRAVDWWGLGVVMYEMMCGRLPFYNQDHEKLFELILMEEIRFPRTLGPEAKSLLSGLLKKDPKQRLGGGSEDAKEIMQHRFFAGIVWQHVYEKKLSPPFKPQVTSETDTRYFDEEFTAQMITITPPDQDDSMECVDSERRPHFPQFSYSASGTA
# human Beta-secretase (BACE), BACE1 (gene 23621), sequence (P56817 whole entry, looked up): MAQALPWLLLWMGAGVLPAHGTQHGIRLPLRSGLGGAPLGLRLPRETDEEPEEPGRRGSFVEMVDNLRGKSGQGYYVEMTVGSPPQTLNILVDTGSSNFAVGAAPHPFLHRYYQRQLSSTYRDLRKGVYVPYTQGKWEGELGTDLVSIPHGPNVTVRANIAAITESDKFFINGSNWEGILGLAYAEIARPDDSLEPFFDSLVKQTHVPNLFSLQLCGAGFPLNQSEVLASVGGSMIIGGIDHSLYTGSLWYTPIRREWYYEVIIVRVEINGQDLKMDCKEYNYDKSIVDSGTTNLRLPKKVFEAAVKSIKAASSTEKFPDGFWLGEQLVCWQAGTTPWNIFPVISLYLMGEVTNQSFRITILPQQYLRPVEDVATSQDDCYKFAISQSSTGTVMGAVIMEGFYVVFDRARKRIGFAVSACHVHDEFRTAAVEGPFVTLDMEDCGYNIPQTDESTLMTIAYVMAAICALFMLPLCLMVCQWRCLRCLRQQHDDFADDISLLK
# human CYP1A2, CYP1A2 (gene 1544), sequence (P05177 whole entry, looked up): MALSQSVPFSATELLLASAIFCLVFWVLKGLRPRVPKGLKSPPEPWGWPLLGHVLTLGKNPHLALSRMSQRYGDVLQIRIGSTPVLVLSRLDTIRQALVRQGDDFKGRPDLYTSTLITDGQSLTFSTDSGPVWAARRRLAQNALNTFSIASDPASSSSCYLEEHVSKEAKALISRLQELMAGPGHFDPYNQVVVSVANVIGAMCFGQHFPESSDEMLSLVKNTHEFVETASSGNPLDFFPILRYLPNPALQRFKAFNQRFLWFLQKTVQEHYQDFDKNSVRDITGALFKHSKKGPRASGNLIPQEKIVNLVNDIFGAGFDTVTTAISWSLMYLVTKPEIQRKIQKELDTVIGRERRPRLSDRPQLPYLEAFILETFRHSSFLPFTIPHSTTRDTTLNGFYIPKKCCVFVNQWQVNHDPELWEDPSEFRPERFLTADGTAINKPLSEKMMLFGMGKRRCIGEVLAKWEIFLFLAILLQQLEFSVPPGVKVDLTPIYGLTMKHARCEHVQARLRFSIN
# Cytochrome P450 3A4 (Homo sapiens), sequence (P08684 whole entry, looked up): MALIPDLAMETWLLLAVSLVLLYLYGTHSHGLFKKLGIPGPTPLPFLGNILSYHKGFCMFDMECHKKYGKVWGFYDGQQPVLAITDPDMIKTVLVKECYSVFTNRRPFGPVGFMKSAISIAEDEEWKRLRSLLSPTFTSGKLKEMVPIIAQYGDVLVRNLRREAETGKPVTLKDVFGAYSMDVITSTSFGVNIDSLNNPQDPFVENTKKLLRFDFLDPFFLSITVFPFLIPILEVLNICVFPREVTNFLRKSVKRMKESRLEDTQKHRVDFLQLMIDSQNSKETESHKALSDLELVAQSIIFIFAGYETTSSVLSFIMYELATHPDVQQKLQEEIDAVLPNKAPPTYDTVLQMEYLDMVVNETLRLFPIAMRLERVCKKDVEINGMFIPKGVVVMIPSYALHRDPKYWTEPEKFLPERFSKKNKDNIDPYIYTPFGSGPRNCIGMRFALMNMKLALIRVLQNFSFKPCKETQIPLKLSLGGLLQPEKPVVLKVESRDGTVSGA
# human Caspase 5 (CASP5), CASP5 (gene 838), sequence (P51878 whole entry, looked up): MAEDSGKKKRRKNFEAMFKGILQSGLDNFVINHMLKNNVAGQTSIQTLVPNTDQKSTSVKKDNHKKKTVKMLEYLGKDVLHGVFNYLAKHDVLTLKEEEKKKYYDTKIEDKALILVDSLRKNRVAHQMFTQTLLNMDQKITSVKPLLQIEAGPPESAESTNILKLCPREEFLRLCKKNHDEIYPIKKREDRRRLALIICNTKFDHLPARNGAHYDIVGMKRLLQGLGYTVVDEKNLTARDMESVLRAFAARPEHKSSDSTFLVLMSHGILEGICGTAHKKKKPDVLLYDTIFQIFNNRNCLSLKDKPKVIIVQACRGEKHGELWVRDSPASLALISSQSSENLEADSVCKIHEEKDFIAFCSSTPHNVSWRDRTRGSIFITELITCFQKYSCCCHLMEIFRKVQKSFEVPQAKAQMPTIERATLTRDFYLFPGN
# Caspase-3 (Homo sapiens), sequence (P42574 whole entry, looked up): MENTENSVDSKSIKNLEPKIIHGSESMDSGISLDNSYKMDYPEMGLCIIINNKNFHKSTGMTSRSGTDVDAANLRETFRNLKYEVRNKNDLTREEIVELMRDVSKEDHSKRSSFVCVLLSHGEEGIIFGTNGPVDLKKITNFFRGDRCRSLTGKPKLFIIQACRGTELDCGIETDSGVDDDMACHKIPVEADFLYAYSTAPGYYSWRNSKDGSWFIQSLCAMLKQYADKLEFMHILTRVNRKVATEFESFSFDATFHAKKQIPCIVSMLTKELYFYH
# human Acid Phosphatase 1 (ACP1), ACP1 (gene 52), sequence (P24666 whole entry, looked up): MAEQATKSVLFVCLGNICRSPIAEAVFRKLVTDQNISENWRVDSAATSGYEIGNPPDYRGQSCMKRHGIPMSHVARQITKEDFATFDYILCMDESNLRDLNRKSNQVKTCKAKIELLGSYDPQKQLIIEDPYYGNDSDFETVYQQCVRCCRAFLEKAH
compound,measurement,setting,value
CCn1nc(C)c2c1C(=O)NCC(c1ccc(O)cc1)=N2,AC50,[1],6.23 µM (active)
NC(=O)N(O)[C@@H]1COc2cc(OCc3ccccc3)ccc21,outcome,[2],inactive
CCCCCCCCCCCCCCCCOS(=O)(=O)O,AC50,[3],2.18 µM (active)
same,AC50,[4],1.27 µM (active)
CCCCCCCC/C=C\CCCCCCCC(=O)OC[C@@H](O)[C@H]1OC[C@H](O)[C@H]1O,outcome,[5],inactive
same,AC50,[4],6.7 µM (active)
CCCCN1C(=O)[C@@H]([C@H](O)C2CCCCC2)NC(=O)C12CCN(Cc1ccc(Oc3ccc(C(=O)O)cc3)cc1)CC2,outcome,[4],inactive
CCCCC(CC)C(=O)OCCOCCOCCOC(=O)C(CC)CCCC (centres undefined),outcome,[4],inactive
S=P(N1CC1)(N1CC1)N1CC1,AC50,[6],5.2 µM (active)
same,AC50,[4],22.4 µM (active)
NC(=O)NN=Cc1ccc([N+](=O)[O-])o1,AC50,Caspase-3 (Homo sapiens),20.9 µM (active)
O=C1CN(N=Cc2ccc([N+](=O)[O-])o2)C(=O)N1,AC50,[1],4.5 µM (active)
c1ccc(C(O[C@@H]2CCCN(CCc3ccc4c(c3)OCO4)C2)c2ccccc2)cc1,AC50,[2],4.4 µM (active)
same,AC50,[7],5.35 µM (active)
same,AC50,[1],1.59 µM (active)
same,AC50,[6],5.04 µM (active)
COc1cc(C(C)C)c2c(c1)S(=O)(=O)N(COc1cc(=O)n3cccc(OCCN4CCCCC4)c3n1)C2=O,AC50,[8],0.9 µM (active)
CCCCCCOC(=O)CC(CC(=O)OCCCCCC)(OC(=O)CCC)C(=O)OCCCCCC,AC50,[6],2.71 µM (active)
Cc1nc(-c2ccccn2)ncc1C(=O)Nn1cc(C)c2cc(F)ccc21,outcome,[9],inactive
NC(=O)N1c2ccccc2C=Cc2ccccc21,outcome,[6],inactive
CCCCCCCCCC,AC50,[2],10 µM (active)
same,outcome,[7],inactive
same,outcome,[1],inactive
same,AC50,[8],6.55 µM (active)
same,AC50,[6],5.72 µM (active)
same,outcome,[4],inactive
CC(C)C(=O)Nc1ccc([N+](=O)[O-])c(C(F)(F)F)c1,AC50,[7],5.33 µM (active)
same,AC50,[6],3.2 µM (active)
OCc1c[nH]c2ccccc12,AC50,[6],0.574 µM (active)
same,AC50,[3],25 µM (active) and 29.7 µM (active)
same,AC50,[4],25 µM (active)
CCN(CC)C(=S)SSC(=S)N(CC)CC,AC50,[2],0.405 µM (active)
same,AC50,[7],1.2 µM (active)
NNC(=O)c1ccncc1,AC50,[6],1.49 µM (active)
same,outcome,[5],inactive
Cc1nccn1-c1ccc(Sc2cccc(C3(C(N)=O)CCOCC3)c2)cc1,AC50,[6],5.95 µM (active)
OCCOCCOCCO,outcome,[8],inactive
COCc1nnc(-c2ccc[n+]([O-])c2)n1-c1c(Cl)c(Cl)cc2[nH]c(=O)c(=O)[nH]c12,AC50,[6],4.13 µM (active)
Cc1ncc([C@@H](CCCCCCc2ccc3c(n2)NCCC3)CC(=O)O)cn1,outcome,[9],inactive
same,outcome,[5],inactive
CCCOc1ccc(S(=O)(=O)N2CCN(CC)CC2)cc1-c1nc2c(CC)n(Cc3ccccn3)nc2c(=O)[nH]1,AC50,[6],1.45 µM (active)
C=CCc1cc(S(=O)(=O)c2ccc(O)c(CC=C)c2)ccc1O,AC50,[2],2.77 µM (active)
same,AC50,[7],3.26 µM (active)
same,AC50,[1],0.567 µM (active)
same,AC50,[8],4.54 µM (active)
same,AC50,[6],0.164 µM (active)
same,AC50,[4],15.2 µM (active)
O=C(NO)C1(NS(=O)(=O)c2ccc(Oc3ccc(F)cc3)cc2)CCOCC1,outcome,[6],inactive
CC[C@H](C)C(=O)O[C@H]1C[C@H](O)C=C2C=C[C@H](C)[C@H](CC[C@@H](O)C[C@@H](O)CC(=O)O)[C@H]21,outcome,[4],inactive
CCCC(CCC)C(=O)O,AC50,[6],10 µM (active)
same,outcome,[5],inactive
O=c1[nH]cnc2c1ncn2[C@H]1CC[C@@H](CO)O1,outcome,[5],inactive
O=S(=O)(O)c1ccc(N=Nc2c(O)ccc3cc(S(=O)(=O)O)ccc23)cc1,AC50,Caspase-3 (Homo sapiens),37.7 µM (active)
O=C(N[C@H](CO)[C@H](O)c1ccc([N+](=O)[O-])cc1)C(Cl)Cl,outcome,[4],inactive
